In the supplement of paper PMC10849652:
Targets with a hit are over-represented here; the source holds about 7,900 in all. About 0.6% of all pairs of compound and target were hits.

The targets below were run with FC(F)(F)c1ccc(/C=C/c2nc(COc3ccc(CCCCn4ccnn4)cc3)co2)cc1 [mubritinib] (assay: log2 fold change, soluble protein after heating vs DMSO (PISA); higher = thermal stabilisation; K562 cells, 10 uM, 30 min; active = over 0.2 and 3.5 SD of the protein, either way, in both replicates (recomputed)).
How it was run: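 For each measurement, 10 μM compound was applied for 30 min to K562 cells at 2×10^6 cells/mL. Aliquots were heated for 3 min across 48°C-58°C, pooled, and extracted in PBS with 0.5% NP-40 at 4°C; the supernatant after 21,000xg for 90 min was soluble protein. This was quantified by TMTpro 16plex LC-MS/MS with channel sums equalised, and thermal stability was reported relative to control samples from duplicates, on a log2 fold-change scale.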

UniProt Q6ZXV5, sequence (Q6ZXV5 whole entry, looked up): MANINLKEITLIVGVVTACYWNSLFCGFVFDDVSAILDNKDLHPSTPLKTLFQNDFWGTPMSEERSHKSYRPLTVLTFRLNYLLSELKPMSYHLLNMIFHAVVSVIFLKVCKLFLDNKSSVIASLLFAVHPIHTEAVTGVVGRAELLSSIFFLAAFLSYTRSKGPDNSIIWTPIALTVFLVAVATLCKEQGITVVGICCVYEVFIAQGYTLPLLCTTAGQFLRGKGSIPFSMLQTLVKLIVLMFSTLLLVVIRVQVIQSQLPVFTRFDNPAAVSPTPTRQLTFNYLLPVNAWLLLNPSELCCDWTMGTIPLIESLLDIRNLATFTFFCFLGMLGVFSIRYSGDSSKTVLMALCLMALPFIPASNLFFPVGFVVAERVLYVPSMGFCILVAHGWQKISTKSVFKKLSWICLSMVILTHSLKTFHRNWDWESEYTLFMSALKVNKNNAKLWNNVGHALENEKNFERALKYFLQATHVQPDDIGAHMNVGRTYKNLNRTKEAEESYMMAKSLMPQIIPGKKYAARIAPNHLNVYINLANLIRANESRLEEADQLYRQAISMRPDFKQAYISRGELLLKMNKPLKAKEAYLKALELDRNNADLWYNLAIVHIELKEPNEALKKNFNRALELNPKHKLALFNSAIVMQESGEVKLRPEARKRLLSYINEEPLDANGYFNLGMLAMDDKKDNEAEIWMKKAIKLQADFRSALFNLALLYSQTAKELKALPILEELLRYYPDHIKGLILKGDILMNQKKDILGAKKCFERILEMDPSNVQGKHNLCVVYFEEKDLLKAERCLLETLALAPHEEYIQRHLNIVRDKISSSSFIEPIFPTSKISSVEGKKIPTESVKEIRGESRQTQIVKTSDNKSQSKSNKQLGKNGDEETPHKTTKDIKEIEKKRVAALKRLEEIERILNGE
UniProt Q9BQB6, sequence (Q9BQB6 whole entry, looked up): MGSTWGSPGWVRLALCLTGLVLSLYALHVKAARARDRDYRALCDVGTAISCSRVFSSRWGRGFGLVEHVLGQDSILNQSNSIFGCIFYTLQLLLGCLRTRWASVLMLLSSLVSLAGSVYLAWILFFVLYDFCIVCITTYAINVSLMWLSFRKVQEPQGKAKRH
UniProt Q9H267, sequence (Q9H267 whole entry, looked up): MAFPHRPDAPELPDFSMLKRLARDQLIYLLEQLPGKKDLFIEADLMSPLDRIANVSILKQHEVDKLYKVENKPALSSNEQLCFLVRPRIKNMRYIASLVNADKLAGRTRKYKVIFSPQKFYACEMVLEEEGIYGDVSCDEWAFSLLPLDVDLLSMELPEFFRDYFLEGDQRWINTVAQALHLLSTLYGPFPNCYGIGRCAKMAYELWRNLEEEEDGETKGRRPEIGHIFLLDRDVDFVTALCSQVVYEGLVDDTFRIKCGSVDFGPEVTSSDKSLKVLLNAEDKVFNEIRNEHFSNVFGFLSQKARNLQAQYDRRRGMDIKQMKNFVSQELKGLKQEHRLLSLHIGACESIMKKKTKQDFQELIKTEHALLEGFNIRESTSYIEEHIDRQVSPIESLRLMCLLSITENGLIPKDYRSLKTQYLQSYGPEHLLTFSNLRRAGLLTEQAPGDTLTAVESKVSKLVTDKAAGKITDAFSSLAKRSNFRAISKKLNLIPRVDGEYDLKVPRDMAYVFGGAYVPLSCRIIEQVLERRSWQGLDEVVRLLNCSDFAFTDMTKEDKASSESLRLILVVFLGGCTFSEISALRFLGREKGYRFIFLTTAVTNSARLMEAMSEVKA
UniProt Q9UEU0, sequence (Q9UEU0 whole entry, looked up): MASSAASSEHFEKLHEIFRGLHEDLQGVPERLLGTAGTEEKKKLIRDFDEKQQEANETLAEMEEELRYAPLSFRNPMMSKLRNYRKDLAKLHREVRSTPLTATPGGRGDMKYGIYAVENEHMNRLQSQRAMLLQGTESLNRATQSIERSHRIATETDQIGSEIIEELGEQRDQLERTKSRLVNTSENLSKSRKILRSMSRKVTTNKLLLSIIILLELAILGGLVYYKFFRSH
UniProt Q16763, sequence (Q16763 whole entry, looked up): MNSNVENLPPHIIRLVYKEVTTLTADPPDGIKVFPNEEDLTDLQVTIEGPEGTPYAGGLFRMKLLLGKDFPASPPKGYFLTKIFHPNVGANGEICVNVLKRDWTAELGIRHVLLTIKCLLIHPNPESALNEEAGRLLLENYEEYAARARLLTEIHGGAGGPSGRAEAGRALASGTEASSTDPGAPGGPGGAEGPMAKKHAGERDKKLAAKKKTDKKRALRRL
UniProt Q96LJ8, sequence (Q96LJ8 whole entry, looked up): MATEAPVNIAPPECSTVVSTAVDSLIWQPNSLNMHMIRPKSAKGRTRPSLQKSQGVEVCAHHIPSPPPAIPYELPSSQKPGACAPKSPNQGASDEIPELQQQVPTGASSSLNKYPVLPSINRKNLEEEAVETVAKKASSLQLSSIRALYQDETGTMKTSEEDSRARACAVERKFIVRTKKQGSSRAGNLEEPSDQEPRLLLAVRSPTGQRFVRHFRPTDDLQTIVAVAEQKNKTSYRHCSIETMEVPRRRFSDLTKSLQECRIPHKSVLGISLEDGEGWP
UniProt Q8N1B4, sequence (Q8N1B4 whole entry, looked up): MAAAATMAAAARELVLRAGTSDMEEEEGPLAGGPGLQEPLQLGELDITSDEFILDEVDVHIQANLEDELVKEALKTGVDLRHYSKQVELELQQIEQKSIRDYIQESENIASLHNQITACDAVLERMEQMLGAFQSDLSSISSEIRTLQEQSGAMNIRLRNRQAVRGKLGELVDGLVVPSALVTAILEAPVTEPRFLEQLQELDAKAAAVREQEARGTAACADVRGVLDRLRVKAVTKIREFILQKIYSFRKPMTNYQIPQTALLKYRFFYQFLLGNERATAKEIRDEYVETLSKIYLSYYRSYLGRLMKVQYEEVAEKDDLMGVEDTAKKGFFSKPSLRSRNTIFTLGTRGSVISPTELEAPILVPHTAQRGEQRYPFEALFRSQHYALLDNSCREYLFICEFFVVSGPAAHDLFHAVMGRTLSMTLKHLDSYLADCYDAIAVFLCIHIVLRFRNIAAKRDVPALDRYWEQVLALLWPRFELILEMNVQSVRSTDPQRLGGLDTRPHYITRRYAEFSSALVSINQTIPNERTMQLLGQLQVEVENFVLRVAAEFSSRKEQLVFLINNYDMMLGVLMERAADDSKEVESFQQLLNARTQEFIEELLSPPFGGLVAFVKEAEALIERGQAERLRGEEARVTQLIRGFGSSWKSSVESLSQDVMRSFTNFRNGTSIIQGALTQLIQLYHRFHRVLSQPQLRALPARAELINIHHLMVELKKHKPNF
UniProt Q7Z6J8, sequence (Q7Z6J8 whole entry, looked up): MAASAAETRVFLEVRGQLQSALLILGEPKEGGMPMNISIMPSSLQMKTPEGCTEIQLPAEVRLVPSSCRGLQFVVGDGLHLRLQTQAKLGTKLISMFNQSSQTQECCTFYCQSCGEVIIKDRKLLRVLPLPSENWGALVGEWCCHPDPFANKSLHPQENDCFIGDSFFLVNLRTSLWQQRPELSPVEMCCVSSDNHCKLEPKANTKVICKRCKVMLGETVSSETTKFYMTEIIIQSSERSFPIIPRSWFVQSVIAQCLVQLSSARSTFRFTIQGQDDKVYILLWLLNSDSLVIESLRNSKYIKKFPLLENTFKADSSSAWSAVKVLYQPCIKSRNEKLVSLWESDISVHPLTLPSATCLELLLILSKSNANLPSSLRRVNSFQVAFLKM
UniProt O94874, sequence (O94874 whole entry, looked up): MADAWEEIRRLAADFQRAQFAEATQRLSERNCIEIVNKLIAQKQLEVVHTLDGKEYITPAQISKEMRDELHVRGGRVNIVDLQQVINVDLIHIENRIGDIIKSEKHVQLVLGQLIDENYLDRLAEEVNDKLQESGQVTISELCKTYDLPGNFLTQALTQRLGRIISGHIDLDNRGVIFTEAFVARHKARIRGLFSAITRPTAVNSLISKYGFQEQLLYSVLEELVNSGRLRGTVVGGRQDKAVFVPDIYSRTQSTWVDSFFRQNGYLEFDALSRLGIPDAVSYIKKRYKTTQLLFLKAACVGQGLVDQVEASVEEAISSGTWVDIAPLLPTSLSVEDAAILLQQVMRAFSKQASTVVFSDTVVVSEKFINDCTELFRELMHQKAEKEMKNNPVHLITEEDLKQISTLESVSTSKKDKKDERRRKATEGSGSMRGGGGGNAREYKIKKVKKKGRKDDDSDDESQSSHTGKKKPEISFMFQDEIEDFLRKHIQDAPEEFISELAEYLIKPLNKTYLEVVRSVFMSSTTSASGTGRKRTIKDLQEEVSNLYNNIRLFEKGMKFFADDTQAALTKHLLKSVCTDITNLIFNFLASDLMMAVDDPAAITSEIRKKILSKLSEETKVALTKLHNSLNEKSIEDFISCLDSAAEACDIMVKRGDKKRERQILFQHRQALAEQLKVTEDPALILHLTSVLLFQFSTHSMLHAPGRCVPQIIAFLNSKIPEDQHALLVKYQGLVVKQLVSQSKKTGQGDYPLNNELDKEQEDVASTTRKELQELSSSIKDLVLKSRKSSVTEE

Row | Target | log2 fold change
1 | UBXN10 (UniProt Q96LJ8) | 0.067 (inactive)
2 | TNPO1 (UniProt Q92973) | 0.005 (inactive)
3 | UFL1 (UniProt O94874) | 0.062 (inactive)
4 | VTI1B (UniProt Q9UEU0) | -0.055 (inactive)
5 | VKORC1 (UniProt Q9BQB6) | 0.035 (inactive)
6 | VPS52 (UniProt Q8N1B4) | 0 (inactive)
7 | UBE3D (UniProt Q7Z6J8) | 0.009 (inactive)
8 | VPS33B (UniProt Q9H267) | 0.054 (inactive)
9 | USP48 isoform 8 (UniProt Q86UV5) | -0.021 (inactive)
10 | UBE2S (UniProt Q16763) | 0.002 (inactive)
11 | TMTC3 (UniProt Q6ZXV5) | 0.011 (inactive)
